Potency and affinity values are given separately. A number with no mark means an inactive call. No rule for the calls is given here.
Experiment: HEK293 cell cytotoxicity, dose response, cytotoxicity control, plate reader, cherry-picked samples (AID 743446)
Conditions: stronger effect = lower value; at 26 µM unless noted
With `CCCc1ccc(-c2ccc(F)c(N)c2)nc1` the max activity was -20.7% [at 12 µM].
`O=C(c1ccc2c(c1)OCCO2)C1CCN(S(=O)(=O)c2ccc(F)cc2)CC1` gave a max activity of 25.1% [at 0.1 µM].
For `Cc1ccccc1-c1ccc([C@H]2[C@@H](CO)N3CCCCN(S(=O)(=O)c4ccc(F)cc4)C[C@@H]23)cc1`, the max activity was -101%.
In the case of `CCOC(=O)c1cn2nc(N3CCCCC3)ccc2n1`, the max activity was -14% [at 3 µM].
`N#C[C@@H]1[C@H](c2ccc(C#Cc3cccc(F)c3)cc2)[C@@H](CO)N1C(=O)C1CCC1` showed a max activity of 22.1% [at 12 µM].
With `COc1ccc(N(CC(=O)NCc2cccs2)S(=O)(=O)c2ccc(C(C)=O)cc2)cc1` the max activity was -10.6% [at 3 µM].

Reference: PubChem BioAssay AID743446 (Broad Institute, 2014)
